Columns and labels:
Test in all cases: protein binding microarray; high values mean tight binding
Conditions in all cases: dsDNA, one strand shown
RELARELA (p65 homodimer) = RELARELA (p65 homodimer) (Homo sapiens, UniProt Q04206 1-307)
p50p50 homodimer = p50p50 homodimer (Homo sapiens, UniProt P19838 7-356)
p52p52 homodimer = molecular target: T1, p52p52 homodimer (Homo sapiens, UniProt Q00653 4-332)
T1 sequence: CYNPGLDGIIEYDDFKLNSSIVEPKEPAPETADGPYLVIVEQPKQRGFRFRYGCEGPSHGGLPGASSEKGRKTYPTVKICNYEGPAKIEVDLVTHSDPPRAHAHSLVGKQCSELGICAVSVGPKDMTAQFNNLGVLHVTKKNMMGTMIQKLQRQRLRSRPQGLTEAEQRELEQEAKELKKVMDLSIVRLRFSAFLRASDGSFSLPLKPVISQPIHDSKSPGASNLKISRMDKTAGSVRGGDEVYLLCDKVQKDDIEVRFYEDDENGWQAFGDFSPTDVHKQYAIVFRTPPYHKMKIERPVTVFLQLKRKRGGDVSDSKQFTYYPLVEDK

[1] = molecular target: RELA (p65) subunit of heterodimer;p50 subunit (Homo sapiens;Homo sapiens, UniProt Q04206;P19838 1-307;7-356)
[2] = molecular target: RELA (p65) subunit of heterodimer;p52 subunit (Homo sapiens;Homo sapiens, UniProt Q04206;Q00653 1-307;4-332)
RELB subunit;p50 subunit = RELB subunit;p50 subunit (Homo sapiens;Homo sapiens, UniProt Q01201;P19838 120-401;7-356)
RELB subunit;p52 subunit = molecular target: T2, RELB subunit;p52 subunit (Homo sapiens;Homo sapiens, UniProt Q01201;Q00653 120-401;4-332)
T2 sequence 1: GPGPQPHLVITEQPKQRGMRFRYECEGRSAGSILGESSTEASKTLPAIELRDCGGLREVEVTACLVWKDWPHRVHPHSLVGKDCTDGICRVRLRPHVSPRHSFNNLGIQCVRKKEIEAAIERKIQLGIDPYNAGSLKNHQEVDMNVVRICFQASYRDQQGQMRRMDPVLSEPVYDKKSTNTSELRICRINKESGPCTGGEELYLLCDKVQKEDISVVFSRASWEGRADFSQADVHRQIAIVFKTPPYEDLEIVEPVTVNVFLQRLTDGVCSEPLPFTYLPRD
T2 sequence 2: T1 sequence

[3] = molecular target: C-Rel subunit;p50 subunit (Homo sapiens;Homo sapiens, UniProt Q04864;P19838 1-285;7-356)
[4] = molecular target: T3, C-Rel subunit;p52 subunit (Homo sapiens;Homo sapiens, UniProt Q04864;Q00653 1-285;4-332)
T3 sequence 1: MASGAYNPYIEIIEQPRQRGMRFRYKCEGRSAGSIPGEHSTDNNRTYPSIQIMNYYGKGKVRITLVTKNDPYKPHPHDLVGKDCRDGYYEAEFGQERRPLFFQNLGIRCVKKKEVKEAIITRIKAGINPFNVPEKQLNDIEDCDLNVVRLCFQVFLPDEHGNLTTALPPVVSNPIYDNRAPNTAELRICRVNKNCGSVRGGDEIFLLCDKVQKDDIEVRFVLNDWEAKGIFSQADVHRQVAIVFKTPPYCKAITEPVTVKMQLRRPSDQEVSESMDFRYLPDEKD
T3 sequence 2: T1 sequence

RELARELA (p65 homodimer), sequence (Q04206 1-307): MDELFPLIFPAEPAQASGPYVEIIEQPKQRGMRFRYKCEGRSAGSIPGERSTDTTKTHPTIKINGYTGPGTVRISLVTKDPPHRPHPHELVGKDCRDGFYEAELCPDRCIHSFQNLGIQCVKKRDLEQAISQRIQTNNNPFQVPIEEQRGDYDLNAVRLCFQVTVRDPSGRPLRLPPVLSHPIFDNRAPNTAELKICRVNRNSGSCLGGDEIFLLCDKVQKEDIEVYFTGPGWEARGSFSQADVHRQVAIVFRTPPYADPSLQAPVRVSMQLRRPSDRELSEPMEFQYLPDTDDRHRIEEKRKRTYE
RELA (p65) subunit of heterodimer;p50 subunit, sequence (Q04206 1-307, chain 1 of 2): as the sequence (Q04206 1-307) above
RELA (p65) subunit of heterodimer;p50 subunit, sequence (P19838 7-356, chain 2 of 2): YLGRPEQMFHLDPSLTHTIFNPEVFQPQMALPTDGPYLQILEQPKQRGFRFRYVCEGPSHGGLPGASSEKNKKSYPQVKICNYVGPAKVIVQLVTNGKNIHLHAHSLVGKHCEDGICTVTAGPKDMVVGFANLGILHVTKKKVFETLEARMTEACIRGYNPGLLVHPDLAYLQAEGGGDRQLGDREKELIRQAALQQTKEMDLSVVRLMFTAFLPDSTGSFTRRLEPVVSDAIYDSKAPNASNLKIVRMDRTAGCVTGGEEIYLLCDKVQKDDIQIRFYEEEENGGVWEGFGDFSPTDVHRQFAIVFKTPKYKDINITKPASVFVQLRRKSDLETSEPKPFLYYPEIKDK
p50p50 homodimer, sequence (P19838 7-356): as the sequence (P19838 7-356, chain 2 of 2) above

Sequence | binding signal (RELARELA (p65 homodimer)) [z-score] | binding signal (p50p50 homodimer) [z-score] | binding signal (p52p52 homodimer) [z-score] | binding signal [1] [z-score] | binding signal [2] [z-score] | binding signal (RELB subunit;p50 subunit) [z-score] | binding signal (RELB subunit;p52 subunit) [z-score] | binding signal [3] [z-score] | binding signal [4] [z-score]
CAAAGTCCCCT | 0.169 | 1.47 | 1.68 | 1.79 | 1.67 | 2.07 | 1.96 | 1.43 | 1.57
AGGTGTCCCCC | 0.286 | 1.17 | 0.966 | 1.2 | 1.19 | 1.21 | 1.46 | 1.14 | 1.02
AGGTTTATCCT | -0.465 | -0.953 | -0.558 | -1.01 | -0.905 | -0.943 | -0.798 | -1.17 | -0.61
CAGGGCCTCCC | -0.644 | -0.933 | -0.467 | -0.699 | -0.636 | -0.64 | -0.746 | -0.529 | -0.502
AGGTAATTCCT | 1.47 | 0.62 | 1.15 | 0.471 | 0.62 | 0.351 | 0.553 | 0.224 | 0.709
CAAAAATCCCC | 2.62 | 1.37 | 2.67 | 2.11 | 2.3 | 2.84 | 2.28 | 1.91 | 2.55
GAATATATCCC | 0.0475 | -0.184 | -0.107 | -0.275 | -0.268 | -0.131 | -0.295 | -0.368 | -0.351
GGAATCGTCCC | 0.862 | 0.42 | 0.582 | 0.504 | 0.591 | 0.29 | 0.267 | 0.649 | 0.392
AAGTGGCCCCC | -0.634 | 0.242 | -0.0278 | -0.101 | 0.0039 | 0.173 | 0.29 | 0.101 | 0.0509
CGATTTCCCCT | 1.73 | 1.66 | 2.21 | 2.26 | 1.96 | 2.39 | 2.23 | 1.83 | 1.81
GAAGAGTTCCC | 0.742 | 0.281 | -0.0634 | 0.27 | 0.0483 | 0.132 | -0.0744 | 0.46 | 0.057
GGAGTCACCCT | -0.674 | -0.676 | -0.345 | -0.224 | -0.5 | -0.378 | -0.661 | -0.396 | -0.585
GGGTTGGTCCT | -0.152 | -1.58 | -0.471 | -0.621 | -0.757 | -0.889 | -0.766 | -1.12 | -0.527
GGGGAGGTCCT | 0.546 | 0.328 | 1.26 | 0.275 | 0.847 | 0.375 | 0.376 | 0.314 | 0.559
GAATGGATCCC | -0.423 | -0.946 | -0.505 | -0.796 | -0.763 | -0.777 | -0.774 | -1.02 | -0.839
